Measured values from PubChem BioAssay (NCI).
“And” between values parts separate entries of the source, which are not always exact repeats. Equal entries are not always repeated. The panel holds about 79,000 compounds, 15% with a hit somewhere; the sample as a whole holds those more often. The source made the active and inactive calls. Cut-off read from the data, not from the text of the source: active = growth inhibition above about 70%; inactive = the rest.

How the values were obtained:
[1] = NCI Yeast Anticancer Drug Screen. Data for the rad50 strain (AID 155);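 note: 0% = growth of vehicle-only cultures of the same strain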; conditions: S. cerevisiae rad50 strain growth inhibition; at 50.0 µM; active compounds read high
Method in brief: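 A DNA repair-deficient yeast mutant serves as the test organism; compound-induced growth inhibition is calculated against vehicle-treated cells.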

[2] = NCI Yeast Anticancer Drug Screen. Data for the mec2-1 strain (AID 157); conditions: S. cerevisiae mec2-1 strain, at 50.0 µM, active compounds read high
Method in brief: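 Test agents were screened against the mec2-1 yeast strain, with defined DNA repair or cell cycle alteration. Growth was scored as inhibition against vehicle-only controls.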

[3] = NCI Yeast Anticancer Drug Screen. Data for the sgs1 mgt1 strain (AID 161);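 note: 0% = growth of cultures given vehicle only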; conditions: S. cerevisiae sgs1 mgt1 strain, at 50.0 µM, active compounds read high
Method in brief: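 Inhibition of yeast growth, normalised to vehicle-treated controls, is reported for a strain bearing genetic alterations in DNA damage repair.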

[4] = NCI Yeast Anticancer Drug Screen. Data for the cln2 rad14 strain (AID 165);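 note: 0% = growth equal to vehicle treated cultures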; conditions: S. cerevisiae cln2 rad14 strain, at 50.0 µM, active compounds read high
Method in brief: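 Growth of compound-exposed yeast (cln2 rad14 genotype) measured and expressed as inhibition relative to vehicle.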

[5] = NCI Yeast Anticancer Drug Screen. Data for the bub3 strain (AID 167); conditions: S. cerevisiae bub3 mutant strain, at 50.0 µM, active compounds read high
Method in brief: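 Inhibition values come from growth of compound-treated mutant yeast normalised to vehicle-treated controls.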

[6] = NCI Yeast Anticancer Drug Screen. Data for the mlh1 rad18 strain (AID 175); conditions: S. cerevisiae mlh1 rad18 strain growth inhibition; at 50.0 µM; active compounds read high
Method in brief: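 In this whole-cell yeast screen, a strain with altered DNA damage repair is challenged with compound, and its growth is measured against matched vehicle-treated controls.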

Measured: growth inhibition

CC1(C)CN=C(Nc2ccc(F)c(F)c2)S1
inactive: [1] 4.3% | [2] 3.8% | [3] 12.1% | [4] 15.3% | [5] -12.8% | [6] -19.6%

N#CC(C#N)=Cc1ccccc1F
inactive: [1] 15.5% | [2] 7.1% | [3] 12.2% | [4] 15.2% | [5] 10.6% | [6] 12.7%

O=C([O-])Cc1ccccc1.O=[N+]([O-])O.[Co+3].[NH2-].[NH2-].[NH2-].[NH2-].[NH2-]
inactive: [1] 13.1% | [2] 12.5% | [3] 21.3% | [4] 11.9% | [5] 14.8% | [6] -5.9%

COc1ccccc1N=Nc1cccc[c]1[Hg][Cl]
active: [1] 98.2% | [2] 99% | [3] 98.7% | [4] 98.7% | [5] 98% | [6] 98.3%

C[N+]1(CC2CC2)C2CC(OC(=O)C(CO)c3ccccc3)CC1C1OC12 (stereo not given)
inactive: [1] 11.1% | [2] 23.9% | [3] 10.7% | [4] 9.55% | [5] -0.6% | [6] -33.5%

CC1CN1c1nc(N2CC2C)nc(N2CC2C)n1 (stereo not given)
inactive: [1] -6.8% | [2] 13.6% | [3] -2.65% | [4] -1.85% | [5] -19.2% | [6] -11.1%

C1CN([PH+](N2CC2)N2CC2)CCO1.C1CN([PH+](N2CC2)N2CC2)CCO1.[I][Pd][I]
inactive: [1] 3.9% | [2] 6.7% | [3] -5.7% | [4] -8.05% | [5] 0% | [6] -4.4%

C[C@]12CC[C@H](O)C[C@H]1CC[C@@H]1[C@@H]2CC[C@]2(C)[C@@H](C3=CC(=O)OC3)CC[C@]12O
inactive: [1] -3.9% | [2] 12.4% | [3] 5.55% | [4] -56.4% | [5] 15.3% | [6] 8.4%

O=[P+](O)c1ccccc1
inactive: [1] -5% and -7.35% | [2] -24.9% and -26.3% | [3] -18.4% and 4.85% | [4] 5.9% and 0.6% | [5] -4.65% and -2% | [6] -5.5% and 1.3%

CC(=O)OC1OC(CS[As](C)CCO)C(OC(C)=O)C(OC(C)=O)C1OC(C)=O (stereo not given)
inactive: [1] 12.8% | [2] -16.9% | [3] -15.3% | [4] -8% | [5] -0.85% | [6] -9.55%

CC1(C(=O)O)C2[Se]c3cc[se]c3C2C1(C)C(=O)O (stereo not given)
inactive: [1] -2.5% | [2] 9.8% | [3] -8.15% | [4] -20.8% | [5] 1% | [6] -4.7%

Brc1ccc(NP(Br)(c2ccccc2)(c2ccccc2)c2ccccc2)cc1
inactive: [1] 52.8% | [2] 5.6% | [3] 58% | [4] 11.8% | [5] 11.9% | [6] 20.1%

C=CCc1c[nH]c(=S)[nH]c1=O.[Hg]
active: [1] 99.1% | [2] 98.8% | [3] 98.8% | [4] 98.8% | [5] 99% | [6] 98.8%

O=[As](O)(c1cccc(Cl)c1)C1CCCCC1O (stereo not given)
inactive: [1] 1.05% | [2] -0.35% | [3] 5.3% | [4] -1.95% | [5] 25.2% | [6] 34.4%

CC1(C)CC(O)CC(C)(C)N1O
inactive: [1] 21.8% | [2] 15.8% | [3] 37% | [4] 22.2% | [5] 20.2% | [6] 16.4%
